NIH3T3 tox: cytotoxic compounds in NIH 3T3 cells | Potency, µM (doses to about 96.7 µM), for the others: top-dose activity change, negative = cytotoxicity, hits mostly inhibitors | 94,000 compounds, 4.3% hits | NIH 3T3 viability, CellTiter-Glo ATP luminescence, 48-72 h | AID 1345082; also: nearly all actives have a fitted effect of over 55% in size
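Luminescent ATP readout (CellTiter-Glo, 10 min RT) after 48 or 72 hr compound exposure of NIH 3T3 cells seeded at 400 cells/well in 1536-well format; quantitative HTS.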
FLuc inh: inhibitors of firefly (Photinus pyralis) luciferase | 76,000 compounds, 2.5% hits | P08659 | Potency, µM (doses to about 115 µM), most hits filed as inhibitors | purified P. pyralis luciferase, luminescence, biochemical | AID 1347043; also: nearly all actives have a fitted effect of over 65% in size
Target sequence (P08659 whole entry, looked up): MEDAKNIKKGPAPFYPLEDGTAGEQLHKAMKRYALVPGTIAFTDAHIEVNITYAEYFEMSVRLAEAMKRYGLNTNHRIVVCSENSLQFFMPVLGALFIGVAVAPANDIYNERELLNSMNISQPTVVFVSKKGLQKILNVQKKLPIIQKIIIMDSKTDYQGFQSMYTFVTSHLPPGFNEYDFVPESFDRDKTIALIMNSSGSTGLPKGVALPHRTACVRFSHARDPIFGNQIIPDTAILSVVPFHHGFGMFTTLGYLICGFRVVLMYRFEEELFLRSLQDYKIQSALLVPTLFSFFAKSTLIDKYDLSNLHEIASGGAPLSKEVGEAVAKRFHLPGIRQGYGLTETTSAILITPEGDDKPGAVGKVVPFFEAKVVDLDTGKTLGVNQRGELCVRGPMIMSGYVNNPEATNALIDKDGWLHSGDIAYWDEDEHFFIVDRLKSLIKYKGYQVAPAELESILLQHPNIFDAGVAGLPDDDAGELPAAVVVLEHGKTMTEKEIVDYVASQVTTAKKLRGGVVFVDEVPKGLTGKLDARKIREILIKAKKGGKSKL
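Biochemical qHTS: compound (6-point titration) added to 10uM D-luciferin plus 10uM ATP in Tris acetate pH 7.5 buffer with Mg, Tween-20 and BSA, then purified enzyme at 10nM; light output imaged.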
hNpr1 antagonist: antagonists of human natriuretic peptide receptor Npr1; P16066; HEK293 hNpr1 GloSensor cGMP, ANP-stimulated luminescence; Potency, µM (titrated, usually from 46.3 µM), for the others: top-dose activity change, negative = inhibition, usual class: inhibitors; 76,000 compounds, 1.6% hits; AID 1347048; calls by dose curve; also: nearly all actives have a fitted effect of over 60% in size
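Compound pre-incubated 30 min at room temperature on GloSensor-loaded HEK293 cells stably carrying hNpr1 and the pGS-40F cGMP biosensor. Stimulation uses hNppA at 0.1 nM final; luminescence is taken at baseline and 20 min post-agonist.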
HEK cytotox: kills HEK 293 cells | Potency, µM (titrated, usually from 115 µM), for the others: at the top dose activity change, negative = cytotoxicity, actives largely listed as inhibitors | HEK 293 viability, ATP luminescence (CellTiter-Glo), 48-72 h | 94,000 compounds, 6.6% hits; also: nearly all actives have a fitted effect of over 60% in size
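Viability of HEK 293 cells, plated at 250 cells/well, was judged by cellular ATP after compound treatment for 48 or 72 hr. Luminescence was imaged 10 min after CellTiter-Glo addition at room temperature.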
GPT2 inh: GPT2 alanine aminotransferase inhibition | Q8TD30 | Recombinant GPT2, coupled pyruvate oxidase/HRP Amplex Red fluorescence | Potency, µM (top dose mostly 57.7 µM), for inactives: at the top dose activity change, negative = inhibition, actives largely listed as inhibitors | 100,000 compounds, 0.25% hits | AID 1671188; also: nearly all actives have a fitted effect of over 60% in size
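Fluorescence read-out: pyruvate from GPT2 turnover coupled to pyruvate oxidase, HRP and Amplex Red (0.2mM ThPP, 0.2U/mL PO and HRP, 50uM Amplex final). Substrates 250uM a-KG, 2mM L-alanine; enzyme 10ng/uL; 30 min RT.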
Active calls of the source: *; i = inactive; ? = inconclusive; · = not tested or not shown; [ ] = another dose, or the depositor's remark. Sampled rows, rich in hits. Any-hit rate of the full collection: about 10%. Unless noted, calls follow the shape of the dose curve; as a rule, active = well fitted curve in the direction sought with a large enough effect; inconclusive = small, poorly fitted or top-dose-only effect, or another doubt; inactive = no such curve, though single readings can be large; an effect the other way counts as inactive or inconclusive. % is scaled to controls: 0 for no effect and ±100 for the full control effect; potency is read from the fitted curve at half-maximal effect.

SMILES | NIH3T3 tox | FLuc inh | hNpr1 antagonist | HEK cytotox | GPT2 inh
O=C(NCCCc1ccccc1)c1n[nH]c2c1CN(C(=O)c1cccc(Cl)c1)CC2 | 35µM* | · | · | ? | 1%
COC(=O)[C@@H]1Cc2c([nH]c3ccccc23)[C@H]2C[C@@H](NCCNC(C)=O)C[C@@H](c3ccc(C)cc3)N21 | 28µM* | i | -12% | 28µM* | -4%
O=C(Nc1ccc2ncnc(N3CCCCC3)c2c1)c1ccc(F)c(F)c1 | ? | i | -28% | 45µM* | -9%
Cc1ccc(C#N)c(N2CCC3(CC2)CC(c2ccccc2)C(=O)N3C)n1 (stereo not drawn) | ? | i | -9% | ? | 4%
C[S+](=O)([O-])CCn1ncc2cc(OCc3cccc(-c4cncnc4)c3)ccc21 | ? | 35µM* | -19%[70.6 µM] | ? | -8%[88.5 µM]
Cc1cc(O)c2c(c1)C(=O)c1cc(O)cc(O)c1C2=O | · | · | · | · | -20%
CCOC(=O)N1CCN(c2nccc(-c3ccccn3)n2)CC1 | ? | i | -4% | ? | 1%
O=C(Nc1ccccc1)N1CCC(N2CC(OCC3CC3)C23CCOCC3)CC1 (stereo not drawn) | -6% | i | 9% | -6% | i
O=C(c1nnn2c1COC(c1ccc(Cl)cc1)C2)N1CCN(C(=O)C2(c3ccccc3)CC2)CC1 (stereo not drawn) | 28µM* | i | ? | 22µM* | -14%
CCc1ccccc1S(=O)(=O)N1C[C@@H](F)C[C@H]1C(=O)N1CCc2ccccc2C1 | 32µM* | i | 1% | ? | i
CCN1C(=O)CCN(Cc2cn(C)c3ccc(OC)cc23)CC12CCOCC2 | 32µM* | i | 2% | ? | -5%
CN(c1ccccc1)c1cc(=O)c2ccnc(Nc3cccnc3)c2o1 | 10µM* | i | ? | ? | ?
CS(=O)(=O)c1ccc(CC(=O)N[C@H](c2ccccn2)C2CC(O)C2)cc1 (stereo partly drawn) | 2% | i | -18% | -3% | ?
O=C(NC1CC1)c1nc(-c2ccccc2)c2ccccn12 | ? | i | 4%[70.6 µM] | 63µM* | i
CN(Cc1ccc(F)cc1)C(=O)Nc1ccc(Cl)cc1 | ? | ? | -28%[70.6 µM] | 89µM* | -3%[88.5 µM]
O=C(NCCc1ccccc1)N1CCC(Oc2ccc(-c3noc(C4CC4)n3)cc2)C1 (stereo not drawn) | ? | ? | -21% | ? | i
CC(c1cccs1)N(C)Cc1ccsc1 (stereo not drawn) | -7%[174 µM] | i | 0%[70.6 µM] | i | i
COc1cccc(CNC(=O)Cn2c(N3CCc4ccccc4C3)nc(C)cc2=O)c1 | -44% | i | -4% | 45µM* | i
c1ccc(N2CCN(c3cc4c(cn3)CN(Cc3ccncc3)CCN4)CC2)nc1 | -27%[138 µM] | i | ? | 79µM* | 5%[88.5 µM]
COc1ccc(OC)c(CN2CCCn3nc(C)c(-c4cccnc4N4CCOCC4)c32)c1 | ? | i | -18% | -29% | i
CC(C)NC(=O)c1nc2cccnc2n(CCc2ccccc2)c1=O | ? | · | · | 20µM* | i
CCN1c2cc(C(=O)Nc3ccc(-n4ccnc4)cc3)ccc2C(=O)N2CCCCCC21 (stereo not drawn) | 11µM* | i | -3% | ? | i
CC1=C[C@@H](CN2CCN(CCO)CC2)[C@H](C(C)C)C[C@H]1Cc1nnc(-c2ccc(N(C)C)cc2)o1 | 20µM* | i | 1% | 14µM* | 1%
CCOC(=O)C1CCCN(C(=O)c2cc(-c3ccc(Cl)cc3Cl)c3nncn3n2)C1 (stereo not drawn) | ? | · | · | ? | i
CSc1cccc(NC(=O)C2CCN(c3cnc4nccnc4c3)CC2)c1 | 6.3µM* | i | -2% | 8.9µM* | -2%
SMILES | NIH3T3 tox | FLuc inh | hNpr1 antagonist | HEK cytotox | GPT2 inh
CCCN(C)C(=O)Cc1ccc(N(Cc2ccc(F)cc2)C(=O)c2ccco2)cc1 | ? | i | -12% | ? | i
CCn1ncc(N2CCCC(CC(=O)Nc3ccc(C)c(C)c3)C2)cc1=O (stereo not drawn) | ? | i | 7% | ? | -14%
COc1ccccc1CNC(=O)C[C@@H]1CCNC[C@@H]1Cc1cc(-c2ccccc2)on1 | 79µM* | i | -22%[70.6 µM] | 63µM* | -19%[88.5 µM]
Cc1nc2ccc(Cc3nc(-c4cccnn4)no3)cc2[nH]1 | -14% | i | 2% | -14% | 2%
O=C1Nc2ccc(-c3ccccc3F)cc2C(=O)N2CCN(C(=O)c3ccco3)C[C@@H]12 | ? | i | 1%[70.6 µM] | ? | 0%[88.5 µM]
CCC(C)NC(=O)c1cc(-c2cccc(F)c2)nc2c1cnn2C (stereo not drawn) | ? | · | · | 89µM* | ·
O=C(C1=NOC2CN(C(=O)C3CC3)CC12)N1CCN(c2ncccn2)CC1 (stereo not drawn) | -16% | · | · | -14% | i
O=C(Nc1ccc2ncnc(N3CCCCC3)c2c1)c1cc(F)ccc1F | ? | i | -17% | ? | 0%
COc1cccc(C(=O)N2CCc3[nH]nc(C(=O)NCCCc4ccccc4)c3C2)c1 | 32µM* | i | -29% | ? | i
COCCn1cnc2ccc(-c3cccc(O)c3)nc2c1=O | 22µM* | i | 2%[70.6 µM] | -21%[172 µM] | i
CCOc1ccc(-c2nc(C3CC(=O)N(c4ccc(F)c(Cl)c4)C3)no2)cc1 (stereo not drawn) | -2% | i | ? | 7% | i
Cc1cc(C)cc(-c2ccc(CN3CCCC(N[S+](=O)([O-])c4ccccc4)C3)cc2)c1 (stereo not drawn) | ? | · | · | 45µM* | -12%
N#Cc1ccccc1CN1CCCCCCNC(=O)[C@@H]2C[C@@H](C(=O)N3CCc4ccccc4C3)C[C@@H]21 | ? | i | -19% | ? | -18%
CN1CCCN(C(=O)Cc2ccccc2F)c2ccccc21 | ? | i | 1% | ? | -4%
COc1ccc2nc3n(c2c1)[C@@H](CNC(=O)c1ccccc1)COC3 | ? | i | 1%[70.6 µM] | i | i
COc1ccc(CN2Cc3[nH]cnc3C[C@H]2C(=O)N2CCC(Cc3ccccc3)CC2)cc1 | 18µM* | i | -12% | 79µM* | 3%
Cc1ccc(NC(=O)N2CCC(CCNC(=O)C(C)C)CC2)cc1F | -6% | ? | 4% | -6% | i
O=C1CC(c2noc(-c3cccc(F)c3)n2)CN1c1ccc(F)c(Cl)c1 (stereo not drawn) | ? | i | -1% | -22% | -8%
CCN1c2cc(C(=O)Nc3ccc4c(c3)CCC4)ccc2C(=O)N2CCCCC21 (stereo not drawn) | 13µM* | ? | 1% | 22µM* | i
CO[C@H]1C(=O)N(C(C)C)[C@H]1C1CCN(C(=O)c2ccc3ncccc3c2)CC1 | -8% | ? | 8% | -3% | -9%

Screening results from PubChem BioAssay.
